“And” between values parts separate entries of the source, which are not always exact repeats. Identical values can stand only once. Screen size: about 5,500 compounds; about 2,000 (36%) were called active. Another 18% or so got no clear call; they are omitted. No stated cut-off is given here; in the data, active means normalized growth mostly below about 0.91 (no sharp cut-off); inconclusive means no clear call, values can overlap the other calls; inactive means mostly above about 0.92. Some of the results follow.
Experiment: chemical genetic growth profiling, strain panel (AID 1159580);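 further: tested at 20 µM; growth read once vehicle control cultures reached saturation at 30 °C; 1 = growth at the plate median or of vehicle wells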
Details: S. cerevisiae deletion strains, growth OD

## CN(C)CCCN1c2ccccc2Sc2ccc(Cl)cc21
Locus YAL021C, strain ccr4, stronger effect = lower value
  normalized growth: 0.0773 (active)
Locus YAL026C, strain drs2, stronger effect = lower value
  normalized growth: 0.0621 (active)
Locus YAL030W, strain snc1, stronger effect = lower value
  normalized growth: 0.0722 (active)
Locus YAL040C, strain CLN3, stronger effect = lower value
  normalized growth: 0.992 (inactive)
Locus YBL061C, strain skt5, stronger effect = lower value
  normalized growth: 0.0759 (active)
Locus YBR009C, strain hhf1, stronger effect = lower value
  normalized growth: 0.0662 (active)
Locus YBR021W, strain FUR4, stronger effect = lower value
  normalized growth: 0.612 (active)
Locus YBR023C, strain chs3, stronger effect = lower value
  normalized growth: 0.0864 (active)
Locus YBR171W, strain sec66, stronger effect = lower value
  normalized growth: 0.351 (active)
Locus YBR229C, strain ROT2, stronger effect = lower value
  normalized growth: 1.01 (inactive)
Locus YBR231C, strain swc5, stronger effect = lower value
  normalized growth: 0.0709 (active)
Locus YBR279W, strain paf1, stronger effect = lower value
  normalized growth: 0.165 (active)
Locus YCL011C, strain gbp2, stronger effect = lower value
  normalized growth: 0.068 (active)
Locus YCL016C, strain dcc1, stronger effect = lower value
  normalized growth: 0.165 (active)
Locus YCL029C, strain bik1, stronger effect = lower value
  normalized growth: 1.03 (inactive)
Locus YCL069W, strain vba3, stronger effect = lower value
  normalized growth: 0.131 (active)
Locus YCR088W, strain abp1, stronger effect = lower value
  normalized growth: 0.0794 (active)
Locus YDL005C, strain med2, stronger effect = lower value
  normalized growth: 1.01 (inactive)
Locus YDL035C, strain GPR1, stronger effect = lower value
  normalized growth: 0.853 (active)
Locus YDL040C, strain nat1, stronger effect = lower value
  normalized growth: 0.14 (active)
Locus YDL074C, strain BRE1, stronger effect = lower value
  normalized growth: 0.87 (inactive)
Locus YDL101C, strain DUN1, stronger effect = lower value
  normalized growth: 0.992 (inactive)
Locus YDL185W, strain tfp1, stronger effect = lower value
  normalized growth: 1.01 (inactive)
Locus YDL192W, strain arf1, stronger effect = lower value
  normalized growth: 1.01 (inactive)
Locus YDR001C, strain nth1, stronger effect = lower value
  normalized growth: 0.119 (active)
Locus YDR069C, strain doa4, stronger effect = lower value
  normalized growth: 0.0779 (active)
Locus YDR101C, strain arx1, stronger effect = lower value
  normalized growth: 0.98 (inactive)
Locus YDR137W, strain rgp1, stronger effect = lower value
  normalized growth: 0.903 (inactive)
Locus YDR159W, strain sac3, stronger effect = lower value
  normalized growth: 0.274 (active)
Locus YDR162C, strain NBP2, stronger effect = lower value
  normalized growth: 0.599 (active)
Locus YDR195W, strain ref2
  normalized growth: 0.155 (active)
Locus YDR297W, strain sur2, stronger effect = lower value
  normalized growth: 0.0894 (active)
Locus YDR318W, strain mcm21, stronger effect = lower value
  normalized growth: 0.999 (inactive)
Locus YDR334W, strain swr1, stronger effect = lower value
  normalized growth: 0.0746 (active)
Locus YDR335W, strain msn5, stronger effect = lower value
  normalized growth: 0.158 (active)
Locus YDR363W, strain ESC2, stronger effect = lower value
  normalized growth: 0.953 (inactive)
Locus YDR388W, stronger effect = lower value
  normalized growth: 0.98 (inactive)
Locus YDR392W, strain spt3, stronger effect = lower value
  normalized growth: 0.351 (active)
Locus YDR502C, strain sam2, stronger effect = lower value
  normalized growth: 0.974 (inactive)
Locus YEL003W, strain gim4, stronger effect = lower value
  normalized growth: 0.0681 (active)
Locus YEL037C, strain rad23, stronger effect = lower value
  normalized growth: 0.0964 (active)
Locus YEL061C, strain CIN8 (second series), stronger effect = lower value
  normalized growth: 0.4 (active)
Locus YEL061C, strain CIN8, stronger effect = lower value
  normalized growth: 0.983 (inactive)
Locus YER002W, strain NOP16, stronger effect = lower value
  normalized growth: 0.972 (inactive)
Locus YER015W, strain faa2, stronger effect = lower value
  normalized growth: 0.111 (active)
Locus YER016W, strain bim1, stronger effect = lower value
  normalized growth: 0.102 (active)
Locus YER110C, stronger effect = lower value
  normalized growth: 1.04 (inactive)
Locus YER111C, strain swi4, stronger effect = lower value
  normalized growth: 0.977 (inactive)
Locus YER155C, strain BEM2 (second series), stronger effect = lower value
  normalized growth: 1.12 (inactive)
Locus YER155C, strain BEM2, stronger effect = lower value
  normalized growth: 1.02 (inactive)
Locus YER167W, strain BCK2, stronger effect = lower value
  normalized growth: 1.01 (inactive)
Locus YFR010W, strain ubp6, stronger effect = lower value
  normalized growth: 0.111 (active)
Locus YGL078C, strain dbp3, stronger effect = lower value
  normalized growth: 1.01 (inactive)
Locus YGL086W, strain mad1, stronger effect = lower value
  normalized growth: 0.936 (inactive)
Locus YGL167C, strain pmr1, stronger effect = lower value
  normalized growth: 0.562 (active)
Locus YGL173C, strain kem1, stronger effect = lower value
  normalized growth: 0.501 (active)
Locus YGL227W, strain vid30, stronger effect = lower value
  normalized growth: 0.103 (active)
Locus YGL240W, strain doc1, stronger effect = lower value
  normalized growth: 0.92 (inactive)
Locus YGL248W, strain PDE1, stronger effect = lower value
  normalized growth: 0.994 (inactive)
Locus YGL253W, strain hxk2, stronger effect = lower value
  normalized growth: 0.0994 (active)
Locus YGR078C, strain PAC10, stronger effect = lower value
  normalized growth: 0.889 (inactive) and 0.997 (inactive)
Locus YGR135W, strain pre9, stronger effect = lower value
  normalized growth: 0.913 (inactive)
Locus YGR252W, strain gcn5, stronger effect = lower value
  normalized growth: 0.78 (inactive)
Locus YHR013C, strain ard1, stronger effect = lower value
  normalized growth: 0.513 (active)
Locus YHR027C, strain rpn1, stronger effect = lower value
  normalized growth: 0.082 (active)
Locus YHR030C, strain SLT2, stronger effect = lower value
  normalized growth: 0.948 (inactive) and 0.983 (inactive)
Locus YHR079C, strain IRE1 (second series), stronger effect = lower value
  normalized growth: 1.01 (inactive)
Locus YHR079C, strain IRE1, stronger effect = lower value
  normalized growth: 0.984 (inactive)
Locus YHR094C, strain hxt1, stronger effect = lower value
  normalized growth: 1 (inactive)
Locus YHR129C, strain ARP1, stronger effect = lower value
  normalized growth: 1 (inactive)
Locus YHR142W, strain chs7, stronger effect = lower value
  normalized growth: 0.116 (active)
Locus YHR200W, strain rpn10, stronger effect = lower value
  normalized growth: 1.01 (inactive)
Locus YIL066C, strain RNR3, stronger effect = lower value
  normalized growth: 0.936 (inactive)
Locus YIL073C, strain SPO22, stronger effect = lower value
  normalized growth: 0.979 (inactive)
Locus YIL125W, strain kgd1, stronger effect = lower value
  normalized growth: 1 (inactive)
Locus YIR030C, strain dcg1, stronger effect = lower value
  normalized growth: 1.02 (inactive)
Locus YJL092W, strain hpr5, stronger effect = lower value
  normalized growth: 0.0961 (active)
Locus YJL095W, strain BCK1 (second series), stronger effect = lower value
  normalized growth: 0.0651 (active)
Locus YJL095W, strain BCK1, stronger effect = lower value
  normalized growth: 0.739 (active) and 0.979 (inactive)
Locus YJL115W, strain asf1, stronger effect = lower value
  normalized growth: 0.183 (active)
Locus YJL129C, strain trk1, stronger effect = lower value
  normalized growth: 0.159 (active)
Locus YJL134W, strain LCB3, stronger effect = lower value
  normalized growth: 0.998 (inactive)
Locus YJL154C, strain vps35, stronger effect = lower value
  normalized growth: 0.0684 (active)
Locus YJL164C, strain tpk1, stronger effect = lower value
  normalized growth: 0.0728 (active)
Locus YJL166W, strain qcr8, stronger effect = lower value
  normalized growth: 0.0785 (active)
Locus YJL168C, strain set2, stronger effect = lower value
  normalized growth: 1.01 (inactive)
Locus YJL187C, strain SWE1 (second series), stronger effect = lower value
  normalized growth: 0.949 (inactive)
Locus YJR043C, strain POL32, stronger effect = lower value
  normalized growth: 1.02 (inactive)
Locus YJR066W, strain TOR1, stronger effect = lower value
  normalized growth: 0.974 (inactive)
Locus YJR075W, strain HOC1, stronger effect = lower value
  normalized growth: 0.933 (inactive)
Locus YKL009W, strain mrt4, stronger effect = lower value
  normalized growth: 1.02 (inactive)
